From PubChem
Rows were chosen to be rich in hits. Some 1.5% of all compounds tested hit in one or more screens of this group.
LANA-H2A inh: blocks KSHV LANA binding to histone H2A/H2B; inhibition, % (test concentration not listed); 320,000 tested, 0.6% active; cell-free LANA-H2A/H2B peptide, fluorescence polarization; in the data active = inhibition mostly above about 10%, no sharp cut-off; inactive = mostly below about 6.7%
GLD-1 RNA inh: GLD-1-TGE RNA interaction inhibition (C. elegans). purified GLD-1 + fluorescein TGE RNA, fluorescence polarization. inhibition, % at 5.96 µM. 320,000 tested, 0.44% active. AID 2280;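 active = percent inhibition above a per-plate cutoff, the plate mean of test compounds plus 3 SD, cut at about 30% in these data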
eLon inh: inhibitors of E. coli Lon protease | P0A9M0 | 360,000 tested, 0.42% active | AID 602123 | purified E. coli Lon protease, fluorescence polarization | inhibition, % at 7.94 µM; in the data active = inhibition above about 13%, passing the limit was not always enough
C-LANA FP: inhibitors of KSHV LANA C-terminal domain DNA binding | MBP-C-LANA/FAM-LBS DNA binding, fluorescence polarization | inhibition, % at 9 µM | 340,000 tested, 0.078% active | AID 504423;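 active = highest replicate inhibition at or above 60% at 9 µM, even if other replicates fall short; inactive = all replicates below 60% inhibition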
EBV gp42 inh: blocks Epstein-Barr virus glycoprotein 42 binding; AID 1085; inhibition, % (tested at 21.74 µM); 220,000 tested, 0.42% active; Fluorescence polarization binding assay, mP read-out; Q1HVG2; in the data active = inhibition above about 50%
Keap1 Nrf2 FP: Keap1-Nrf2 (human) interaction inhibition. Q14145. Keap1 Kelch-Nrf2 peptide fluorescence polarization, 1536-well. inhibition, % at 9.4 µM. 340,000 tested, 0.15% active. AID 504523; in the data active = inhibition above about 12%;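 also: human Keap1 Kelch domain with fluorescein labeled Nrf2 9mer peptide probe; higher means more block of Keap1 binding to Nrf2 peptide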
eLon confirm: E. coli Lon inhibition confirmation. shares compounds with eLon inh. 1,400 tested, 31% active. purified E. coli Lon, fluorescence polarization. AID 602230. inhibition, % at 7.94 µM; in the data active = inhibition above about 16%
Large screens that a line does not name were inactive (follow-up assays come after a bar, where shown).

Cc1cc2oc(=O)cc(CN3CCN(C/C=C/c4ccccc4)CC3)c2cc1O	eLon inh 22 | eLon confirm inactive
CCCCC(=O)N(C)c1c(CC)nc2c(OCc3ccccc3C)cccn12	none (no result: LANA-H2A inh, GLD-1 RNA inh, C-LANA FP, EBV gp42 inh, Keap1 Nrf2 FP)
CC/C(=C\C(=O)c1ccncc1)Nc1ccc(O)cc1	eLon inh 26 | eLon confirm inactive
COc1ccc(CC(N)c2csc(NC(=O)C(c3ccccc3)c3ccccc3)n2)cc1 (stereo unspecified)	none (no result: LANA-H2A inh, GLD-1 RNA inh, C-LANA FP, EBV gp42 inh, Keap1 Nrf2 FP)
N#CC1=C(N)C2=C(N3CCCCC3)CCCC2C1(C#N)C#N (stereo unspecified)	eLon inh 24.0 | eLon confirm inactive
N#CC(CCc1ccc([N+](=O)[O-])cc1)(CCc1ccc([N+](=O)[O-])cc1)C(N)=O	eLon inh 52 (no result: LANA-H2A inh, GLD-1 RNA inh, EBV gp42 inh) | eLon confirm 31
Cc1cc2ncn(/N=C/c3ccc(-c4ccccc4)o3)c2cc1C	none
CCOc1ccc(/C(O)=C2/C(=O)C(=O)N(c3ccccn3)C2c2ccc(C)cc2)c(C)c1 (stereo unspecified)	eLon inh 26 (no result: EBV gp42 inh) | eLon confirm inactive
COc1cc(OC)c(C2Nc3ccccc3NC3=C2C(=O)CC(C)(C)C3)cc1OC (stereo unspecified)	eLon inh 17 (no result: EBV gp42 inh) | eLon confirm inactive
COc1ccc(C(=O)Nc2ccc(NC(C)=O)cc2)cc1S(=O)(=O)N1CCCC1	none (no result: EBV gp42 inh)
COc1ccc(-c2ccc(C(=O)N3CCOCC3)c3occc23)c(C)c1	eLon inh 23 (no result: LANA-H2A inh, GLD-1 RNA inh, C-LANA FP, EBV gp42 inh, Keap1 Nrf2 FP) | eLon confirm inactive
Cc1ccc(-n2c(C)cc(C(=O)CN3CCOCC3)c2C)cc1	eLon inh 19 | eLon confirm inactive
Cc1cc2cc(CNC(=O)c3ccc(C)c([N+](=O)[O-])c3)ccc2[nH]1	eLon inh 21.5 | eLon confirm inactive
COc1ccc(C(NC(=O)CNC(C)=O)C(=O)Nc2ccc3c(c2)OCCO3)cc1 (stereo unspecified)	eLon inh 14 | eLon confirm inactive
CCOC(=O)C(=C1Nc2ccccc2N1)n1c(-c2ccco2)nc2ccccc21	eLon inh 41.0 (no result: LANA-H2A inh, GLD-1 RNA inh, C-LANA FP, EBV gp42 inh, Keap1 Nrf2 FP) | eLon confirm 20.2
C#CCN(C(=O)Nc1ccccc1)c1ccccc1	none
COc1ccc(Oc2nc(C)cc(C)c2S(=O)(=O)c2ccc(C)cc2)cc1	eLon inh 18 | eLon confirm inactive
Cc1ccc(C)c(S(=O)(=O)N(C)C2(C)CCS(=O)(=O)C2)c1 (stereo unspecified)	none (no result: EBV gp42 inh)
COc1cc(/C=C(/C#N)C(=O)Nc2cc(C(F)(F)F)ccc2Cl)ccc1OCC(=O)Nc1cccc(C(F)(F)F)c1	none (no result: LANA-H2A inh, GLD-1 RNA inh, EBV gp42 inh)
O=C(COC(=O)c1ccccc1C(=O)N1CCN(c2ccccc2)CC1)Nc1ccc(F)cc1	GLD-1 RNA inh 36.8, eLon inh 21.7 | eLon confirm inactive
c1ccc(C2(Cn3ccc4ccccc43)OCCO2)cc1	eLon inh 24.6 | eLon confirm inactive
COc1ccccc1C(=O)N=Nc1c(O)[nH]c2ccc([N+](=O)[O-])cc12	none (no result: LANA-H2A inh, GLD-1 RNA inh)
O=C(Nc1ccccc1)Nc1n[nH]c2nnc(-c3ccccc3)c(-c3ccccc3)c12	none (no result: EBV gp42 inh)
Cc1cc(/C=N/NC(N)=S)c(O)c(/C=N/NC(N)=S)c1	GLD-1 RNA inh 189.0, eLon inh active, EBV gp42 inh 147.1 | eLon confirm 189.3
C=CCn1c(=O)[nH]c2nc3cc(N=CN(C)C)c(C)cc3nc2c1=O	GLD-1 RNA inh 181.2, eLon inh 158.2, EBV gp42 inh 118.0 | eLon confirm active
CCOc1ccc(Nc2nc(NCC(=O)O)nc(N)c2[N+](=O)[O-])cc1	eLon inh 19 (no result: EBV gp42 inh) | eLon confirm inactive
O=C(N=Nc1c(O)[nH]c2ccc(Br)cc12)c1ccccc1-n1cccc1	eLon inh 23.9 | eLon confirm inactive
CN(C)CCCn1c2c3ccccc3ccc2c2oc(=O)c3ccccc3c21	eLon inh active (no result: LANA-H2A inh, GLD-1 RNA inh, EBV gp42 inh) | eLon confirm 23.2
CCOC(=O)N1CCC(NC(=O)CCc2nc(-c3ccc(C)cc3)no2)CC1	none
O=C(COC(=O)c1ccccc1C(=O)N1CCN(c2ccccc2)CC1)Nc1ccccc1	none
O=C(CN1CCN(C2CCCCC2)CC1)c1ccc2cc[nH]c2c1	none
NC(=S)N/N=C/c1cccc(O)c1O	none
